Assay results: PubChem BioAssay (NCI)
“And” between values parts separate entries of the source, which are not always exact repeats. Equal values may be shown once. The panel holds about 83,000 compounds, 20% with a hit somewhere; the sample as a whole holds those more often.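 Activity criterion: percent growth below 10, measured after cells in 96-well plates were exposed to a single compound concentration for 48 hours.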 Unmarked numbers belong to inactive results. The source made the active and inactive calls.

Each compound was assayed on MDA-MB-468 breast (assay: NCI-60 one-dose screen, 48 h (100 = growth as untreated, 0 = no growth, -100 = all killed)). Details: 10 µM unless noted.

SMILES	growth
CN(CCCCCl)P(=O)(OCc1ccc([N+](=O)[O-])o1)C(F)(F)c1ccc(CC(=O)NC[C@@H](O)/C=C\[C@@H](O)[C@H](CO)Cc2ccccc2)cc1 (stereo not given in full)	55%
CCOC(=O)c1c(Nc2ccccc2)nn2c(-c3ccc(Br)cc3)ccnc12	67.5%
COc1cc2c(Oc3ccc4[nH]c(C)cc4c3F)ncnc2cc1OCCCN1CCCC1	99.4%
CCN(CC)CCCOc1cccc2c1C(=O)c1cccc(OCCCN(CC)CC)c1C2=O	35.5%
COC1CC(O)C2=C(CC3C(/C(C)=C\CC=C(C)C)CCC3(C)O2)C1=O (stereo not given)	109%
O=C(Nc1ccc(I)cc1F)c1cc(F)ccc1O	-3.61% (active)
C/C(=N\NC(N)=S)c1nnn(-c2ccc([N+](=O)[O-])cc2)c1C	89.3%
Cc1ccc2[nH]c(=O)c3c(c2c1)OC(N)=C(C#N)C31c2cc(Br)ccc2-c2ccc(Br)cc21	55.4%
C[C@]12CC[C@@H]3c4ccc(O)c([N+](=O)[O-])c4CC[C@H]3[C@@H]1CC[C@@H]2NS(=O)(=O)c1ccc(C(F)(F)F)cc1	25.2%
COc1ccc(-c2cc(-c3cc(OC)c(OC)c(OC)c3)c(C#N)c(=O)n2CCCCC(=O)O)cc1	109%
CC(=O)Oc1ccc(C23c4ccccc4C2(OC(C)=O)c2cc(OC(C)=O)ccc23)cc1 (stereo not given)	14.8%
CN(C)c1ccc(Cc2ccc(N(C)C)cc2Cl)c(Cl)c1	88.7%
C[C@@H]1CC[C@@H]2[C@@H]1[C@H](OC(=O)/C=C/c1ccccc1)[C@]1(c3ccccc3)C[C@@H](NC(=O)CO)[C@@]2(C)O1	98.3%
Cc1ccccc1NC(=O)N/C(N)=N/c1nc2ccccc2s1	1.56% (active)
O=c1c(CNc2ccc(S(=O)(=O)Nc3ncccn3)cc2)coc2ccccc12	108%
CC(C)(CCc1ccccn1)C(=O)CCCc1ccccn1	107%
CN(C)c1ccc(-c2ccc(-c3ccc(C(=N)N)cn3)o2)cc1	-64.4% (active)
O=C(Nc1ccccc1)Oc1ccccc1-c1ccccc1	101%
Cc1ccc(-c2nc3nc(-c4ccccc4)nc(N4CCCNCC4)c3o2)cc1	-67.5% (active)
C/C(=N/NC(=O)Cn1c2ccccc2c2ccncc21)c1cccs1	105%

SMILES	growth
CCc1ccc2nc(NC(=O)Cc3csc(NC(=O)c4ccco4)n3)sc2c1	-54.2% (active)
N#CC(I)CS(=O)(=O)c1ccccc1 (stereo not given)	25%
COc1ccc(-c2nnc(SCc3ccc(O)c4ncccc34)o2)cc1	51.2%
O=C1C=C(c2ccccc2)C(O)(c2ccccc2)C1 (stereo not given)	108%
CC1CCN(S(=O)(=O)c2ccc(S(=O)(=O)N3CCCC(c4nc5c(nnn5Cc5cccc(Cl)c5)c(=O)[nH]4)C3)cc2)CC1 (stereo not given)	27.7%
COc1ccc(C2CC(c3ccc(Nc4ccnc5cc(Cl)ccc45)cc3)=NN2C(C)=O)cc1 (stereo not given)	65.3%
O=C(CCCCCCN1CC(=O)N2[C@H](c3ccc(Cl)cc3)c3[nH]c4ccccc4c3C[C@@H]2C1=O)NO	36.5%
Clc1ccc(-c2nc3ccccc3s2)cc1Cl	110%
O=C(Nc1ccc(C(=O)O)c(O)c1)c1ccccc1	105% and 104%
COc1ccc(-c2cc(-c3ccc(OC)c(OC)c3)nc(SCCCCCC(=O)NO)n2)cc1	54.8%
Cn1c(=O)c2c(nc3n(-c4ccc(Cl)cc4Cl)c(Sc4nc(-c5ccccc5)c(C#N)c(=O)[nH]4)cn23)n(C)c1=O	60.5%
Cc1nn(-c2ccccc2)c2nc(CCl)[nH]c(=O)c12	26.6%
Fc1ccc(-c2nnc(-c3c(-c4ccc(F)cc4)nc4ccccn34)o2)cc1	92.5%
COc1ccc2c(c1)sc1nc(-c3ccccc3)c(-c3ccc(O)c(OC)c3)n12	107%
CCN1C(=S)N(CC)C2C1N=C(SC)N2/N=C/C=C/c1ccccc1[N+](=O)[O-] (stereo not given)	99.8%
CC(C)Cc1ccc([C@H](C)C(=O)O)cc1	113%
Cn1cc(-c2nnc(N)nc2-c2c[nH]c3ccc(Br)cc23)c2cc(Br)ccc21	105%
CCN(CC)CCCC(C)Nc1ccnc2cc(Cl)c(SCc3ccccc3)cc12 (stereo not given)	-88.5% (active)
COc1ccc(C2NC(=O)c3cc4c(cc3N2)OCO4)cc1 (stereo not given)	-1.6% (active)
COc1cccc(-c2nn(-c3ccccc3)cc2-c2ccnc(NCCNS(=O)(=O)c3cccc(F)c3)c2)c1	15.8%
